{
  "source": "PubChem BioAssay (Tox21)",
  "note": "Calls of active or inactive are those of the source. The call rests on the fitted dose curve; in most records, active means well fitted curve in the direction sought with a large enough effect in the repeat runs; inconclusive means weak or mixed curves; inactive means flat fitted curve, though single readings scatter. On the % scale 0 is the no-effect control and ±100 the full control effect.",
  "data": [
    {"assay": "qHTS assay to test for compound auto fluorescence at 590 nm (red) in HEK293 cells (AID 720679)", "details": "red autofluorescence 540/590 nm; series mostly up to 91.3 µM", "method_in_brief": "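Red channel, Ex/Em 540/590nm; signal expressed as equivalency to Rose Bengal sodium. HEK293, 2,000 cells/well, 10% dialyzed FBS; 23 nL compound pinned after 4-5 hr attachment; overnight 37C/5% CO2 before reading.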", "values": [
      {"compound": "CCc1ccccc1N", "outcome": "inactive"},
      {"compound": "Cc1cccc(C)c1NC1=NCCCS1", "outcome": "inactive"},
      {"compound": "C[CH2][Hg][S]c1ccccc1C(=O)O", "outcome": "inactive"},
      {"compound": "CC1(C)[C@H](C(=O)O[C@H](C#N)c2cccc(Oc3ccccc3)c2)[C@@H]1C=C(Br)Br", "outcome": "inactive"},
      {"compound": "[Cl-].[Cl-].[Hg+2]", "outcome": "inactive"},
      {"compound": "CN1C(=O)CN=C(c2ccccc2)c2cc([N+](=O)[O-])ccc21", "outcome": "inactive"},
      {"compound": "C=CCN1C[C@H](C)N([C@H](c2ccc(C(=O)N(CC)CC)cc2)c2cccc(OC)c2)C[C@H]1C", "outcome": "inactive"},
      {"compound": "COc1ccc(C(=O)c2c(C)n(CCN3CCOCC3)c3ccccc23)cc1", "outcome": "inactive"},
      {"compound": "O=CC=O", "outcome": "inactive"},
      {"compound": "C=C(C)C(=O)OCCCCOC(=O)C(=C)C", "outcome": "inactive"},
      {"compound": "CCCCCBr", "outcome": "inactive"},
      {"compound": "CC(C)[C@@H](C(=O)O[C@@H](C#N)c1cccc(Oc2ccccc2)c1)c1ccc(Cl)cc1", "outcome": "inactive"},
      {"compound": "Nc1ccccc1C(=O)OCCc1ccccc1", "outcome": "inactive"},
      {"compound": "O=C(O)C(O)C(O)C(=O)O", "note": "(stereo unspecified)", "outcome": "inactive"},
      {"compound": "CC(C)(C)N(NC(=O)c1ccc(Cl)cc1)C(=O)c1ccccc1", "outcome": "inactive"},
      {"compound": "COP(=O)(OC)OC(Br)C(Cl)(Cl)Br", "note": "(stereo unspecified)", "outcome": "inactive"},
      {"compound": "Cc1ncc(C[n+]2csc(CCO)c2C)c(N)n1", "outcome": "inactive"},
      {"compound": "Nc1ccc2c(c1)Cc1ccccc1-2", "outcome": "inactive"},
      {"compound": "CCC(C)(C)O", "outcome": "inactive"},
      {"compound": "CCC1(CCC(C)C)C(=O)NC(=O)NC1=O", "outcome": "inactive"},
      {"compound": "CN1CC[C@]23c4c5ccc(O)c4O[C@H]2[C@@H](O)C=C[C@H]3[C@H]1C5", "outcome": "inactive"},
      {"compound": "NP(N)(=O)NC(=O)c1ccc(F)cc1", "outcome": "inactive"},
      {"compound": "CN(C)c1ccc(N=O)cc1", "outcome": "inactive"},
      {"compound": "C[Si](Cn1cncn1)(c1ccc(F)cc1)c1ccc(F)cc1", "outcome": "inactive"},
      {"compound": "O=C1NC(=O)C(=O)C(=O)N1", "outcome": "inactive"},
      {"compound": "CC(=O)NNc1ccccc1", "outcome": "inactive"},
      {"compound": "Clc1ccccc1", "outcome": "inactive"},
      {"compound": "NNCCO", "outcome": "inactive"},
      {"compound": "CCOP(=S)(OCC)Oc1ccc(S(C)=O)cc1", "note": "(stereo unspecified)", "outcome": "inactive"},
      {"compound": "O=C(NC(=O)c1cc(F)c(F)cc1Cl)Nc1cc(F)ccc1N1CCC(C(=O)O)CC1", "outcome": "inactive"},
      {"compound": "C[C@]12C=CC3=C4CCC(=O)C=C4CC[C@H]3[C@@H]1CC[C@@H]2O", "outcome": "inactive"},
      {"compound": "Nc1c(Br)cc(Br)c2c1C(=O)c1ccccc1C2=O", "fluorescence, % of fluorescent control": "-0.009% [at 18.6 µM] (inactive)"},
      {"compound": "O=C(O)CCCOc1ccc(Cl)cc1Cl", "outcome": "inactive"},
      {"compound": "CC(C)c1ccc(NC(=O)N(C)C)cc1", "outcome": "inactive"},
      {"compound": "CC(=O)OC(c1ccccc1)C(Cl)(Cl)Cl", "note": "(stereo unspecified)", "outcome": "inactive"},
      {"compound": "c1ccc2sc(SNC3CCCCC3)nc2c1", "outcome": "inactive"},
      {"compound": "NCCc1cc(O)c(O)cc1O", "outcome": "inactive"},
      {"compound": "O=[N+]([O-])c1cc(Cl)c(Cl)cc1Cl", "outcome": "inactive"}
    ]},
    {"assay": "qHTS assay to test for compound auto fluorescence at 535 nm (green) in HEK293 cells (AID 720680)", "details": "green autofluorescence 485/535 nm; series mostly up to 91.3 µM", "values": [
      {"compound": "CCc1ccccc1N", "outcome": "inactive"},
      {"compound": "Cc1cccc(C)c1NC1=NCCCS1", "outcome": "inactive"},
      {"compound": "C[CH2][Hg][S]c1ccccc1C(=O)O", "outcome": "inactive"},
      {"compound": "CC1(C)[C@H](C(=O)O[C@H](C#N)c2cccc(Oc3ccccc3)c2)[C@@H]1C=C(Br)Br", "outcome": "inactive"},
      {"compound": "[Cl-].[Cl-].[Hg+2]", "outcome": "inactive"},
      {"compound": "CN1C(=O)CN=C(c2ccccc2)c2cc([N+](=O)[O-])ccc21", "outcome": "inactive"},
      {"compound": "C=CCN1C[C@H](C)N([C@H](c2ccc(C(=O)N(CC)CC)cc2)c2cccc(OC)c2)C[C@H]1C", "outcome": "inactive"},
      {"compound": "COc1ccc(C(=O)c2c(C)n(CCN3CCOCC3)c3ccccc23)cc1", "outcome": "inactive"},
      {"compound": "O=CC=O", "outcome": "inactive"},
      {"compound": "C=C(C)C(=O)OCCCCOC(=O)C(=C)C", "outcome": "inactive"},
      {"compound": "CCCCCBr", "outcome": "inactive"},
      {"compound": "CC(C)[C@@H](C(=O)O[C@@H](C#N)c1cccc(Oc2ccccc2)c1)c1ccc(Cl)cc1", "outcome": "inactive"},
      {"compound": "Nc1ccccc1C(=O)OCCc1ccccc1", "outcome": "inactive"},
      {"compound": "O=C(O)C(O)C(O)C(=O)O", "note": "(stereo unspecified)", "outcome": "inactive"},
      {"compound": "CC(C)(C)N(NC(=O)c1ccc(Cl)cc1)C(=O)c1ccccc1", "outcome": "inactive"},
      {"compound": "COP(=O)(OC)OC(Br)C(Cl)(Cl)Br", "note": "(stereo unspecified)", "outcome": "inactive"},
      {"compound": "Cc1ncc(C[n+]2csc(CCO)c2C)c(N)n1", "outcome": "inactive"},
      {"compound": "Nc1ccc2c(c1)Cc1ccccc1-2", "outcome": "inactive"},
      {"compound": "CCC(C)(C)O", "outcome": "inactive"},
      {"compound": "CCC1(CCC(C)C)C(=O)NC(=O)NC1=O", "outcome": "inactive"},
      {"compound": "CN1CC[C@]23c4c5ccc(O)c4O[C@H]2[C@@H](O)C=C[C@H]3[C@H]1C5", "outcome": "inactive"},
      {"compound": "NP(N)(=O)NC(=O)c1ccc(F)cc1", "outcome": "inactive"},
      {"compound": "CN(C)c1ccc(N=O)cc1", "outcome": "inactive"},
      {"compound": "C[Si](Cn1cncn1)(c1ccc(F)cc1)c1ccc(F)cc1", "outcome": "inactive"},
      {"compound": "O=C1NC(=O)C(=O)C(=O)N1", "outcome": "inactive"},
      {"compound": "CC(=O)NNc1ccccc1", "outcome": "inactive"},
      {"compound": "Clc1ccccc1", "outcome": "inactive"},
      {"compound": "NNCCO", "outcome": "inactive"},
      {"compound": "CCOP(=S)(OCC)Oc1ccc(S(C)=O)cc1", "note": "(stereo unspecified)", "outcome": "inactive"},
      {"compound": "O=C(NC(=O)c1cc(F)c(F)cc1Cl)Nc1cc(F)ccc1N1CCC(C(=O)O)CC1", "outcome": "inactive"},
      {"compound": "C[C@]12C=CC3=C4CCC(=O)C=C4CC[C@H]3[C@@H]1CC[C@@H]2O", "outcome": "inactive"},
      {"compound": "Nc1c(Br)cc(Br)c2c1C(=O)c1ccccc1C2=O", "fluorescence, % of fluorescein": "-0.0125% [at 18.6 µM] (inactive)"},
      {"compound": "O=C(O)CCCOc1ccc(Cl)cc1Cl", "outcome": "inactive"},
      {"compound": "CC(C)c1ccc(NC(=O)N(C)C)cc1", "outcome": "inactive"},
      {"compound": "CC(=O)OC(c1ccccc1)C(Cl)(Cl)Cl", "note": "(stereo unspecified)", "outcome": "inactive"},
      {"compound": "c1ccc2sc(SNC3CCCCC3)nc2c1", "outcome": "inactive"},
      {"compound": "NCCc1cc(O)c(O)cc1O", "outcome": "inactive"},
      {"compound": "O=[N+]([O-])c1cc(Cl)c(Cl)cc1Cl", "outcome": "inactive"}
    ]}
  ]
}
